# From PubChem BioAssay AID2732 (Emory University Molecular Libraries Screening Center, 2010)
# Where “and” joins values, the source holds several entries; their conditions need not be identical. Equal values may be shown once. In all, about 220,000 compounds went through this assay and about 8,200 (3.7%) were called active.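 Rule for the calls: active = compounds that reduced the stress-induced luciferase reporter signal by more than about 70% of percent inhibition (limit read from the data); inactive = the rest.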 The entries come from a sample that favours actives as a whole. Some compounds were tested as several samples or in several runs, with calls that do not always agree.
# Experiment: blockers of ER-stress CHOP reporter expression – cell-based, unfolded protein response, luciferase reporter, primary screen (AID 2732);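 note: 0% = tunicamycin plus vehicle and 100% = wells without tunicamycin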
# Details: CHO-K1 CHOP-promoter luciferase, tunicamycin-induced, 15-18 h; at 10 µM; stronger effect = higher value
row,Compound,inhibition
1,N#CCCCn1c(O)c(N=NC(=O)C(O)c2ccccc2)c2ccccc21 (stereo not drawn),11.1% (inactive)
2,OCC1(Cc2ccccc2C(F)(F)F)CCN(Cc2ccncc2)CC1,1.13% (inactive)
3,Oc1ccc(-c2nnc(Nc3ccccc3)c3ccccc23)cc1,34.9% (inactive)
4,CCCc1ccc(-c2c(C)sc(NC(=O)c3ccnn3C)c2C#N)cc1,76.4% (active)
5,C=C(C)COc1ccc(-c2n[nH]c(C)c2-c2ccccc2OC)c(O)c1,105% (active)
6,CCOC(=O)CSc1nc(C)c(Oc2ccc(Cl)cc2Cl)c(=O)[nH]1,10.4% (inactive)
7,Cn1c(=O)c(=O)n(C)c2cc(S(=O)(=O)NCCN3CCN(c4ccccc4F)CC3)ccc21,10.2% (inactive)
8,Cc1cccc(NC(=O)c2nnn(-c3cccc(C(F)(F)F)c3)c2N)c1,70.6% (active)
9,CN(CC(=O)Nc1ccc(S(=O)(=O)N2CCCC2)cc1)Cc1ccc(Cl)c(Cl)c1,25.8% (inactive)
10,COc1cc(OC)c(OC)cc1/C=N/Nc1ncnc2c1[nH]c1ccc(C)cc12,-33.8% (inactive)
11,CC(C)C(=O)N1CCC2(CC1)Oc1ccc(F)cc1C(=O)C21CC(c2ccccc2)=NO1 (stereo not drawn),19.9% (inactive)
12,Cc1ccc(NC(=S)NC(=O)/C=C/c2ccc(Cl)cc2)cc1,17.9% (inactive)
13,CC(=O)Nc1cccc(-c2cnc3ccccc3n2)c1,-21.7% (inactive)
14,Cc1cc(C)cc(C(=O)NC(=S)Nc2ccc3[nH]c(=O)[nH]c3c2)c1,81.3% (active)
15,CC(=O)NNC(=O)c1csc(Cc2c(Cl)sc3ccc(Cl)cc23)n1,32.1% (inactive)
16,CC(=O)Nc1ccc(C(=O)/C=C/c2ccc[nH]2)cc1,-14.3% (inactive)
17,CCN1/C(=C\c2ccc3ccccc3[n+]2CC)Sc2cc(C)ccc21,87.5% (active)
18,COc1ccc(COC(=O)c2n[nH]c3ccccc23)cc1F,97.2% (active)
19,CC(=O)N1CCC(N(C(=O)Nc2ccc(Cl)cc2)C(C)C)CC1,15.3% (inactive)
20,CN(c1ccccn1)c1ncnc2[nH]ncc12,16.3% (inactive)
21,O=C(NCC1CCCO1)c1ccccc1-c1nc(-c2ccccc2Cl)no1 (stereo not drawn),-0.61% (inactive)
22,c1ccc(-c2noc(-c3cccs3)n2)nc1,22.5% (inactive)
23,Cc1cc(NC(=O)CN2CCCC(C)C2)n(-c2nc3ccccc3s2)n1 (stereo not drawn),52.1% (inactive)
24,C/C(=N/NC(=O)c1ccc(NC(=O)c2ccc(F)cc2)cc1)c1ccccc1,52% (inactive)

row,Compound,inhibition
1,Cc1ccc(-c2cn3cc(C)ccc3n2)cc1,95.9% (active)
2,O=C(NN1C(=O)C2CCCCC2C1=O)c1ccco1 (stereo not drawn),6.45% (inactive)
3,CCCc1nc2oc3c(=O)[nH]cnc3c2c2c1COC(C)(C)C2,-14.7% (inactive)
4,C#CCOCCOCCOCCNc1nc(N2CCN(C(=O)[C@H](CCC(=O)O)n3cc(C(N)CO)nn3)CC2)nc(N2CCN(C(=O)[C@H](CCCCN)n3cc(C(N)CC(C)C)nn3)CC2)n1 (stereo partly drawn),-22.6% (inactive)
5,CCNC(=S)N1CCN(CCN=CC2=C(O)CC(C)(C)CC2=O)CC1,13% (inactive)
6,Cc1[nH]n(C)c(=O)c1N=Nc1ccc(S(C)(=O)=O)cc1,7.35% (inactive)
7,CCC1=NN2C(=N)/C(=C/c3cc(C)n(-c4ccccc4)c3C)C(=O)N=C2S1,-8.4% (inactive)
8,Cc1ccccc1NC(=O)CN1C(=O)N/C(=C\c2cccn2-c2cccc(C(=O)O)c2)C1=O,1.36% (inactive)
9,O=C(N/N=C/c1cccc([N+](=O)[O-])c1)c1ccncc1,5.76% (inactive)
10,Cn1cccc1/C=C1\SC(=O)N(CC(=O)Nc2ccc(F)cc2)C1=O,72% (active)
11,O=C(Nc1ccnc(-c2ccncc2)n1)c1cccs1,10.6% (inactive)
12,CC(=O)Nc1ccc(/C=N/Nc2ccc(C(=O)c3c(C)cc4ccccn34)cc2[N+](=O)[O-])cc1,17.2% (inactive)
13,CC(C)C(c1nnnn1Cc1ccccc1)N1CCC(C(N)=O)CC1 (stereo not drawn),76.1% (active)
14,COc1ccccc1N(CC(=O)Nc1ccc(C(F)(F)F)cc1)S(C)(=O)=O,12.5% (inactive)
15,O=C(Nc1ccc(Cl)cc1)Nc1ccc(C(=O)N2CCOCC2)cc1,33.4% (inactive)
16,CCN(CC)S(=O)(=O)c1ccc(Cl)c(NC(=O)c2ccncc2)c1,4.4% (inactive)
17,Cc1cc(C(=O)CCl)c(C)n1CC1COc2ccccc2O1 (stereo not drawn),106% (active)
18,COc1ccc2oc(=O)c(C(=O)N3CCN(c4ccccc4F)CC3)cc2c1,25.2% (inactive)
19,N#CNC1=NCN(CCc2ccccc2)CN1,-32.6% (inactive)
20,COc1ccc2cc1Oc1ccc(cc1)C[C@H]1c3cc(c(OC)cc3CCN1C)Oc1c(O)c(OC)cc3c1[C@H](C2)N(C)CC3,-41.5% (inactive)
21,CCOC(=O)c1c(-c2ccc(C)cc2)csc1/N=C(\C)C1=C(O)c2ccccc2C1=O,3.26% (inactive)
22,C/C=C(/C)C(=O)OC1Cc2c(ccc3ccc(=O)oc23)OC1(C)C (stereo not drawn),74.3% (active)
23,COc1cc(/C=N\Nc2nc(-c3cccs3)c(NC(C)=O)s2)ccc1O,-7.52% (inactive)
24,CCOC(=O)c1nnn2c3ccccc3c(=O)n(C)c12,8.91% (inactive)

row,Compound,inhibition
1,Cc1c(C(=O)N(Cc2ccccc2)Cc2cccnc2)cnn1-c1ccc(F)cc1,0% (inactive)
2,COc1ccccc1Cn1c(CO)nc2ccccc21,6.99% (inactive)
3,Cc1nn(Cc2ccc(Cl)cc2)c(Cl)c1/C=N/NC(=O)CNc1ccccc1F,96.1% (active)
4,CCN(c1ccccc1)S(=O)(=O)c1ccc(C(=O)Nc2nccs2)cc1,31.6% (inactive)
5,N#CC1=C(N)Oc2c(ccc3cccnc23)C1c1ccncc1 (stereo not drawn),-1.42% (inactive)
6,Nc1nnc(SCC(=O)NC2CCCc3ccccc32)s1 (stereo not drawn),12.6% (inactive)
7,O=C(Cc1cccc2ccccc12)NCCC1=CCCCC1,40.1% (inactive)
8,COc1ccc(OC)c(C(=O)c2ccc(Cl)cc2)c1,9.86% (inactive)
9,CN(C)S(=O)(=O)c1ccc(NC(=O)COC(=O)c2n[nH]c3ccccc23)cc1,22.3% (inactive)
10,Cc1ccc(-c2csc(-c3c[nH]c4ccccc34)n2)cc1,98.1% (active)
11,CCOC(=O)C1=C(CN2CCCCCC2)NC(=O)NC1c1cccc([N+](=O)[O-])c1 (stereo not drawn),-12.3% (inactive)
12,Cc1ccc(-c2noc(CSc3nnc(-c4cccs4)n3C)n2)cc1,-8.68% (inactive)
13,CC(C)COC(=O)n1c(=O)oc2ccc(S(=O)(=O)N3CCCCC3)cc21,11.3% (inactive)
14,COc1ccc(COCC(O)CN2CCC(C(N)=O)CC2)cc1 (stereo not drawn),-5.79% (inactive)
15,CCn1c(=O)c([N+](=O)[O-])c(NCc2ccc3c(c2)OCO3)c2ccccc21,22.4% (inactive)
16,Cc1ccc(C)c(S(=O)(=O)N2CCN(CC(=O)Nc3ccc([N+](=O)[O-])cc3)CC2)c1,42% (inactive)
17,CC(=O)N1N=C(c2ccncc2)OC1(Cc1ccccc1)Cc1ccccc1,-11.2% (inactive)
18,C=CCNC(=S)N/N=C/c1ccc(C)s1,-20% (inactive)
19,COc1ccc(-n2c(=S)[nH]c3sc4c(c3c2=O)CCc2ccccc2-4)cc1,-20.5% (inactive)
20,O=C(Nc1ccc(F)cc1)c1cc2c(s1)CCCC2,10.4% (inactive)
21,CC1CC(C)(C)n2c(O)c(N=NC(N)=S)c3cccc1c32 (stereo not drawn),21.3% (inactive)
22,CCOC(=O)c1cnc(SCc2nc(N)nc(Nc3ccc(OC)cc3)n2)nc1N,27.6% (inactive)
23,Cc1ccccc1OCC(O)CN1CCN(c2ccccn2)CC1 (stereo not drawn),15.9% (inactive)
24,Cc1ccccc1NC(=O)C(C)c1ccc(-c2ccccc2)c(F)c1 (stereo not drawn),70.4% (active)

row,Compound,inhibition
1,CCNC(=O)CCc1nc(-c2ccc(C)cc2)no1,11.2% (inactive)
2,COCCNC(=O)CCCn1c(=O)c2ccccc2n(Cc2cccc([N+](=O)[O-])c2)c1=O,-6.2% (inactive)
3,CC(C)c1ccc2c(c1)c(SC(C)(C)C)c(CC(C)(C)C(=O)O)n2Cc1ccc(Cl)cc1,-15.8% (inactive) and 96.6% (active)
4,CCN1CCC2(CC1)N=C(c1ccc(F)cc1)C(=S)N2C(=O)c1ccc(C)cc1,95.4% (active)
5,Cc1ccc(Cn2c(SCC(=O)N/N=C/c3ccccc3OCC(=O)O)nc3ccccc32)cc1,19.7% (inactive)
6,S=c1[nH]c2ccccc2c2ccccc12,-2.18% (inactive)
7,Cc1cccc(C(=O)Nc2ccccc2N2CCN(c3ccc(F)cc3)CC2)c1,30.4% (inactive)
8,COc1ccc(CCN2C(=O)N(c3ccc(OC)cc3)C(=O)C2CC(=O)Nc2ccc(OC)cc2)cc1 (stereo not drawn),-32.7% (inactive)
9,Cc1ccc(S(=O)(=O)NNC(=S)NC(C)(C)C)cc1,-12.5% (inactive)
10,Brc1ccc(-c2nn[nH]n2)cc1,6.83% (inactive)
11,Cc1noc(C)c1S(=O)(=O)Nc1cc(C(F)(F)F)ccc1N1CCOCC1,13.3% (inactive)
12,c1ccc2c(NC3C4CC5CC(C4)CC3C5)nc(N3CCOCC3)nc2c1 (stereo not drawn),83.1% (active)
13,CC(=O)c1cc(NC(=O)c2ccccc2)c(=O)oc1/C=C/N(C)C,11.8% (inactive)
14,Cc1cc(C)cc(OCC(=O)O/N=C(\N)Cc2ccc([N+](=O)[O-])cc2)c1,13.5% (inactive)
15,Cc1nc2ccccc2nc1N/N=C/c1ccc(O)cc1O,74.5% (active)
16,CCOC(=O)C1=C(C)N=c2s/c(=C\C(=O)OC)c(=O)n2C1c1ccc(OC)cc1 (stereo not drawn),89.2% (active)
17,CCOC(=O)C1CCN(c2c(Nc3cc(C)cc(C)c3)c(=O)c2=O)CC1,4.73% (inactive)
18,CCCCCCC(=O)N(O)C1CC(=O)N(c2ccccc2)C1=O (stereo not drawn),106% (active)
19,O=C(CSc1nnnn1-c1ccc(O)cc1)c1ccc(F)cc1,17% (inactive)
20,O=C(CCCl)Nc1ccc(S(=O)(=O)NCc2ccco2)cc1,-12.6% (inactive)
21,CC(Nc1nc(N2CCCC2)nc2ccccc12)c1ccccc1 (stereo not drawn),34.2% (inactive)
